Assay results taken from paper PMC5540273 (PLoS ONE, 2017).

tested on: STK33; conditions: concentration: 1 μM, replicates: in singlicate; n = 1
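Also: KINOMEscan kinase panel screen.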

Structure (SMILES)	%Inh [%]
CC1=C(C(=O)Nc2cc3cn[nH]c3cc2F)C(c2ccc(C(F)(F)F)cc2)CC(=O)N1 (stereo not drawn) [GSK429286]	0
COC(=O)c1c(-c2ccccc2)c2cc(OC)ccc2c(=O)n1Cc1ccccc1	0
O=C(O)COc1ncnc2cc(-c3ccc4[nH]ncc4c3)sc12	0
Nc1nc(-c2nccs2)c(-c2ccnc3ccccc23)s1 [GW693542]	0
Cn1cncc1-c1ccc2ncnc(Nc3ccc(OCc4ccccc4)cc3)c2c1 [GW320571]	20
O=C(Nc1ccc2c(c1)OCO2)NC1CCN(c2ccnc(Nc3ccc(F)cc3)n2)C1 (stereo not drawn) [GSK1379724]	0
Cc1ccccc1-n1cnc2c(N)ncnc21 [SKF-97510]	0
Cn1ccc2ncnc(Oc3ccc(NC(=O)Nc4ccccc4)cc3)c21	17
O=C1NC(=O)C(N2CCc3ccccc32)=C1c1ccccc1Cl [SB-373598]	9
O=C(Nc1ccccc1)Nc1cccc(Oc2ccc3nccn3n2)c1	1
Nc1ncnc2[nH]c(-c3ccccc3)nc12 [AH5015]	0
CS(=O)(=O)c1ccc(-c2c(-c3ncn[nH]3)sc(N3CCOCC3)c2C#N)cc1	0
Cc1c(O)cccc1Nc1ccnc2ccc(C(F)(F)F)cc12.Cl [GW466413]	0
CS(=O)(=O)c1ccc(-c2nc3n(c2-c2ccncc2)CCC3)cc1 [SKF-105942]	0
Cc1cc(NCC(c2ccccc2)c2ccccc2)nc(NCc2ccc(C(F)(F)F)cc2)n1 [GW497681]	0
Cl.NC(=O)c1cccc(Nc2nccc(Nc3ccc(Oc4cccc(Cl)c4)c(Cl)c3)n2)c1 [GW659008]	0
CC(C)(C)c1ccc(C(=O)Nc2cn3cc(Cl)ccc3n2)cc1	0
O=c1cc(N2CCOCC2)nc2n(Cc3cccc(Cl)c3Cl)ccn12 [GSK2286295]	0
CCCc1ccc(S(=O)(=O)NC2CCN(c3ccnc(Nc4ccc(F)cc4)n3)C2)cc1 (stereo not drawn) [GSK1379715]	0
O=S(=O)(c1ccc(-c2ccnc3[nH]ccc23)cc1)N1CCCC1 [GSK846226]	0
COc1ccc(C2=C(Nc3cccc(C(=O)O)c3)C(=O)NC2=O)cc1 [SB-390765]	0
